In the library only some 7.5% were active in any assay of this set; here they are far more common.
FLuc modulator: counter-screen for miR-21 project: firefly luciferase inhibitors or activators. P08659. hit rate 6.9% among 360,000. Potency, µM (series often up to 57.5 µM), actives largely listed as inhibitors. purified FLuc, Km substrates, luminescence inhibition. AID 588342; further: nearly all actives have a fitted effect of over 55% in size
Target sequence (P08659 whole entry, looked up): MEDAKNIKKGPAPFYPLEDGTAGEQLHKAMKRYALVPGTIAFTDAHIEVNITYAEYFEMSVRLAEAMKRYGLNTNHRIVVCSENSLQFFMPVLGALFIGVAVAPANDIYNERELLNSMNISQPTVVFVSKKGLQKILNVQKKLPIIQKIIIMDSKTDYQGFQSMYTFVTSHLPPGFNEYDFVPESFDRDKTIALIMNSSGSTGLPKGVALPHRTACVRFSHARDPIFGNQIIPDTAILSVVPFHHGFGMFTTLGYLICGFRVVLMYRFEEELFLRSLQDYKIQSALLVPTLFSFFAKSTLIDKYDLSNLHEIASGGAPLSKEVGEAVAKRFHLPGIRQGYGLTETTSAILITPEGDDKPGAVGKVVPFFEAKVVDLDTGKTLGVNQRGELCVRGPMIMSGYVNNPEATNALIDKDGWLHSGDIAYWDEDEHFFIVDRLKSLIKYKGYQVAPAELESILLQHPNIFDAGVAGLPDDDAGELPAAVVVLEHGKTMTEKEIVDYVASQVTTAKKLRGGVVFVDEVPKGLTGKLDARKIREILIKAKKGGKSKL
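Purified P. pyralis luciferase (10nM final) with 10uM D-luciferin and 10uM ATP (Km levels) in 50mM Tris acetate pH 7.5, 10mM Mg acetate, 0.01% Tween-20, 0.05% BSA; qHTS 6-point titration, ~60 µM downward; luminescence read.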
SMN2 splice enh: increases expression of the SMN2 splice variant; HEK293 SMN2-luciferase splicing reporter, luminescence, 30-36 h; Potency, µM (titrated, usually from 46.1 µM), usual class: activators; hit rate 2.8% among 210,000; AID 1458; further: nearly all actives have a fitted effect of over 55% in size
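HEK293 cells carry an SMN2 minigene-luciferase reporter in which exon 7 inclusion puts luciferase in frame. Cells were seeded at 2000 cells/well, attached for 10-12 hours, then exposed to compounds for 30-36 hours at 37C before ONE-Glo luminescence.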
NPC1 prom act: NPC1 promoter activation. Huh7 NPC1 promoter luciferase reporter, 24 h. Potency, µM (titrated, usually from 9.22 µM), hits mostly activators. hit rate 2.4% among 320,000; further: nearly all actives have a fitted effect of over 60% in size
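Huh7 reporter cells (NPC1 promoter driving luciferase) are dosed with compound for 24 h at 37 °C, 5% CO2; luciferase detection reagent is then added and luminescence measured after 10 min at ambient temperature.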
Rab9 promoter act: Rab9 promoter activation; Huh7 Rab9 promoter-luciferase reporter, luminescence, 24 h; Potency, µM (series often up to 9.22 µM), usual class: activators; hit rate 2.8% among 320,000; further: nearly all actives have a fitted effect of over 60% in size
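Measured in stably transfected Huh7 cells bearing a Rab9 promoter–luciferase construct: 24 h compound treatment at 37 °C, followed by luminescence detection.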
Luc counter: blocks Kinase-Glo luciferase, a counter-screen artifact; hit rate 0.28% among 200,000; Kinase-Glo luciferase, ATP luminescence, 8 min; Potency, µM (top dose mostly 38.3 µM), actives largely listed as inhibitors; further: nearly all actives have a fitted effect of over 60% in size
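Compound is pinned into ATP-containing buffer (10 uM ATP, imidazole pH 7.2, 7 mM MgCl2). Kinase-Glo luciferase reagent is then added. Light output is recorded following an 8-min room-temperature incubation.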
ELG1 genotoxic: genotoxicity induction in ELG1-luciferase HEK293T cells; HEK293T ELG1-luciferase reporter, luminescence, 16 h; AID 504466; hit rate 1.3% among 330,000; Potency, µM (doses to about 46 µM), actives largely listed as activators; further: nearly all actives have a fitted effect of over 60% in size
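Cells (2,000/well) expressing the ELG1-luciferase fusion are dosed by pin tool and kept 16 hr at 37 °C, 5% CO2. Signal comes from ONE-Glo luciferase reagent after 30 min at room temperature.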
Hits are given with their value; - = inactive; ? = inconclusive; . = not tested or not shown; [ ] = remark or other dose. The call rests on the fitted dose curve; in most records, active means well fitted curve in the direction sought with a large enough effect; inconclusive means small, poorly fitted or top-dose-only effect, or another doubt; inactive means no such curve, though single readings can be large; an effect the other way counts as inactive or inconclusive.

SMILES | FLuc modulator | SMN2 splice enh | NPC1 prom act | Rab9 promoter act | Luc counter | ELG1 genotoxic
Cc1ccc2c(Cl)c(C(=O)Nc3cc(C)on3)sc2c1 | ? | ? | 2.82µM | 2.24µM | - | 8.2µM
CN(C(=O)c1cccc(COc2ccc(Cl)cc2Cl)c1)c1ccccc1 | 12µM | 3.2µM | 0.63µM | 1µM | - | 2.1µM
Cc1cc(C(=O)Nc2ccc3ccccc3c2)oc1C | 2.13µM | . | 0.631µM | 0.794µM | . | 9.2µM
Cc1cccc(C)c1NC(=O)c1cc(S(=O)(=O)N2CCc3ccccc3C2)ccc1F | - | . | . | . | . | .
Nc1[nH]n(-c2ccccc2)c(=O)c1N=Nc1ccc2c(c1)OCO2 | 2.39µM | . | 3.55µM | 3.16µM | . | ?
CC(=O)CCCC(NS(=O)(=O)CCC(Cl)(Cl)Cl)c1ccccc1 (stereo not given) | - | . | - | - | . | -
Cc1ccc(Nc2nc(-c3cccnc3)cs2)cc1Cl | 4.8µM | . | - | ? | . | 21µM
CCCC(=O)Nc1ccc(C(=O)Nc2nc(CC(=O)OCC)cs2)cc1 | 15.1µM | - | - | - | - | -
CC(=O)NNS(=O)(=O)c1ccc(-c2cc(C(F)(F)F)n(C)n2)s1 | - | . | - | - | . | -
CC1CN(C(=O)c2cc3ccccc3oc2=O)CC(C)O1 (stereo not given) | - | - | - | - | - | -
COc1cc(C(=O)Nc2cc(-c3cn4cccnc4n3)ccc2C)cc(OC)c1OC | 12µM | - | - | ? | - | -
O=C(Nc1nnc(-c2ccncc2)s1)C1CCCO1 (stereo not given) | - | ? | - | - | - | -
Cc1ccc(-c2cnn(-c3cccc(C(F)(F)F)c3)c2N)cc1 | 7.57µM | - | ? | 3.98µM | - | ?
Cc1ccc(Nc2nc3ccccc3s2)c(C)c1 | 0.601µM | 2.51µM | 2µM | 1.26µM | - | 2.06µM
CC(C)c1c(C(=O)N/N=C/c2ccoc2)nnn1-c1nonc1N | ? | . | - | - | . | -
Oc1ccc(C=Nc2cccc3ccccc23)c(O)c1 | - | . | - | - | . | -
O=C(Nc1ccc(Cl)c(C(F)(F)F)c1)C1CCCN(S(=O)(=O)c2cccc3cccnc23)C1 (stereo not given) | - | . | . | . | . | .
CCOc1ccc(NC(=O)CSc2nc3ccsc3c(=O)n2CCC(C)C)cc1 | - | . | . | . | . | .
O=C(CN1C(=O)c2ccccc2S1(=O)=O)Nc1ccon1 | - | . | - | - | . | -
CCN(CC)C(=O)CSc1nc(-c2ccccc2)cc(-c2ccc(OC)cc2)c1C#N | 16.9µM | - | . | . | . | .
Cc1nn(-c2cccc([N+](=O)[O-])c2)c(N)c1-c1ccccc1 | 15µM | 13µM | ? | 2.5µM | - | -
C(=N\Nc1ccccc1)/c1ccc(N2CCOCC2)cc1 | 7.57µM | 17.8µM | 3.16µM | 2.82µM | - | ?
CCCc1ccc(S(=O)(=O)N(C)S(=O)(=O)c2ccc(F)cc2)cc1 | - | . | - | - | . | -
COc1ccc(C(=O)N/N=C/c2sc3ccccc3c2O)cc1 | 13µM | - | - | - | - | ?
CCN(C(=O)Cn1nc(C)c([N+](=O)[O-])c1C)c1c(N)n(Cc2ccccc2)c(=O)[nH]c1=O | - | . | - | - | . | -
SMILES | FLuc modulator | SMN2 splice enh | NPC1 prom act | Rab9 promoter act | Luc counter | ELG1 genotoxic
NS(=O)(=O)c1ccc(N/N=C/c2cn(-c3ccccc3)nc2-c2cccs2)cc1 | 11µM | . | - | - | . | -
O=C(NCCc1ccccc1)c1ccc(Cn2c(SCc3ccccc3F)nc3cccnc32)cc1 | 5.4µM | . | . | . | . | .
Cn1nccc1C(=O)OCC(=O)Nc1cccc(Cl)c1 | - | . | - | - | . | -
CCOC(=O)c1ccc(NC(=O)Nc2ccc3c(c2)OCCO3)cc1 | 19µM | - | - | - | - | -
Cc1nc(N(C)C)c2sc(=S)n(Cc3ccccc3)c2n1 | - | - | - | - | - | -
COc1ccc(N=C2C(=Nc3ccc(OC)cc3)N(c3ccc(N(C)C)cc3)C(=S)N2c2ccc(OC)cc2)cc1 | - | - | - | - | - | -
CC(C)c1ccc(S(=O)(=O)/N=C2\C=C(NS(=O)(=O)c3ccccc3)C(=O)c3ccccc32)cc1 | 19µM | . | - | - | . | -
CC(NC(=O)Nc1ccc2c(c1)OCO2)C1CCCO1 (stereo not given) | 17µM | ? | ? | ? | - | -
CCc1nnc(NC(=O)CSc2nc3c(cc2C#N)CCCC3)s1 | 0.849µM | 5.62µM | 0.891µM | 0.501µM | - | ?
Cn1c(=O)n(C)c2cc(NC(=O)Cc3ccccc3[N+](=O)[O-])ccc21 | - | . | - | - | . | ?
O=C(Oc1ccc2c3c(c(=O)oc2c1)CCC3)c1ccco1 | 13.5µM | - | - | - | - | -
CCNC(=O)c1ccc2c(c1)sc1nc(-c3cccc(OC)c3)cn12 | - | . | . | . | . | .
Cc1ccc(C(=O)O)cc1NC(=S)NC(=O)c1ccc(-c2ccccc2)cc1 | 1.51µM | . | ? | ? | - | ?
COc1ccc(N(C)S(=O)(=O)c2cccc(C(=O)Nc3nc(C)c(C(C)=O)s3)c2)cc1 | - | . | - | - | . | -
O=C(COC(=O)c1ccncc1)c1ccc(Br)cc1 | 7.57µM | . | - | - | - | -
Cc1ccccc1Nc1c(-c2ccc(Cl)cc2)nc2c(C)cccn12 | - | - | . | . | . | .
CCC(=O)NC1=C(Cl)C(=O)C(NC(=O)CC)=C(Cl)C1=O | 5.4µM | . | - | - | . | -
CCOC(=O)Cc1ccc(NC(=O)c2ccccc2Br)cc1 | 19µM | - | - | - | - | -
O=C1NC(c2ccc(Br)cc2)=N/C1=C/c1ccco1 | 0.601µM | 7.08µM | 3.55µM | 2.51µM | - | ?
COc1ccc(/C=C/c2ccccc2)cc1[C@H]1[C@@H]2C=CCC[C@@]2(C)C(=O)N1Cc1ccccc1 | 13µM | . | - | - | . | -
O=C(Nc1nccs1)c1ccc2c(c1)C(=O)N(Cc1cccnc1)C2=O | 24µM | . | - | - | . | -
CCc1cccc(NC(=O)CCN2C(=O)c3ccccc3Sc3ncccc32)c1 | - | . | . | . | . | .
CC(C)c1ccc(/C=C/C(=O)CCC(=O)O)cc1 | 0.239µM | 1.41µM | 0.282µM | 0.794µM | - | ?
Oc1ccc2cccnc2c1 | - | - | - | - | - | -
O=C(CSc1nc2sc3c(c2c(=O)n1-c1ccccc1)CCCC3)N/N=C/c1ccc(C(=O)O)cc1 | - | . | - | - | . | -
SMILES | FLuc modulator | SMN2 splice enh | NPC1 prom act | Rab9 promoter act | Luc counter | ELG1 genotoxic
Cc1ccc(-c2nc(CS(=O)CC(=O)NCc3ccco3)c(C)o2)cc1 (stereo not given) | - | . | - | - | . | -
CCOC(=O)C1CCCN(C(=O)c2cc(Nc3ccc(OC)cc3OC)nc3ccccc23)C1 (stereo not given) | 9.53µM | - | - | - | - | -
CC1(C)Oc2ccc(C(=O)NNC(=O)Nc3ccccc3)cc2NC1=O | - | . | - | - | . | -
O=C(/C=C/c1cccs1)N1CCCCC1 | ? | 17.8µM | - | - | - | ?
Cc1ccc(NC(=O)Cc2noc3ccccc23)nc1 | ? | - | - | - | - | -
CCC(=O)N(C)/C=C1\Sc2ccccc2C1=O | 11µM | - | - | - | - | -
Cn1c(O)c(N=NC(=O)c2ccco2)c2ccccc21 | 4.78µM | 10µM | 3.98µM | 2.24µM | - | ?
O=C(CCSCc1ccc(Cl)cc1)N1CCN(c2ccccc2F)CC1 | - | . | . | . | . | .

Compound activity deposited in PubChem BioAssay by National Center for Advancing Translational Sciences (NCATS).
